# The campaign covered roughly 17,000 compounds. About 35 (0.2%) were called active.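 The calls were made as follows: active = compounds whose four printed spots each show fluorescence over background unusually high for their array block, chance value under 7%; inactive = the rest.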 Only a selection was taken, and actives are over-represented in it overall.
# Molecular target: Signal transducer and activator of transcription 3 (Homo sapiens) (UniProt P40763)
# Test: STAT3 binders, primary screen, biochemical, small molecule microarray, single point, set 2 (AID 624138)
# Settings: His-STAT3 binding, anti-His fluorescence
# Chain of Signal transducer and activator of transcription 3 (Homo sapiens) (P40763 whole entry, looked up): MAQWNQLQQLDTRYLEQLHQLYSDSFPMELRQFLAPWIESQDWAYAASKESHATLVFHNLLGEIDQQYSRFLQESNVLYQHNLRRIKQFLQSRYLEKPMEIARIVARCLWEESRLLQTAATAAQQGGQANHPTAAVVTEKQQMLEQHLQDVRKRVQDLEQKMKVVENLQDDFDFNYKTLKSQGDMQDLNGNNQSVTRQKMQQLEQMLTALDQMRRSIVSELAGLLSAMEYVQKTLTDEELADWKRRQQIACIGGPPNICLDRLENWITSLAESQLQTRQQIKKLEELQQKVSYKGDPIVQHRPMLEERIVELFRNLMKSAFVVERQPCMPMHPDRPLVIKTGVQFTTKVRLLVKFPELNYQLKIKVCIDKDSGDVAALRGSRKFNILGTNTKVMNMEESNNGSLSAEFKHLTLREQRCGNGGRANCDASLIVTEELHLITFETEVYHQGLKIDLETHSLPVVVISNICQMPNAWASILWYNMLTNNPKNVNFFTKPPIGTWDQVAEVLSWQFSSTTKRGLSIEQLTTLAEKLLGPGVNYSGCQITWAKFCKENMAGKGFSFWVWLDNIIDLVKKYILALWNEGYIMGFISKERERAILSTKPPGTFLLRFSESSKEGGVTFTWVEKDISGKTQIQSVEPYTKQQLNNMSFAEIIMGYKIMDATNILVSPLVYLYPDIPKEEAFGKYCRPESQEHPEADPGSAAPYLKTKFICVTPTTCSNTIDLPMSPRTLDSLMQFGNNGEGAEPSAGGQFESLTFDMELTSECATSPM
row,SMILES,outcome
1,c1cncc(CNCCc2c[nH]c3ccccc23)c1,active
2,COc1ccc2[nH]cc(CCNCc3ccc(Br)cc3)c2c1,inactive
3,Cc1ccc(OC(=O)N(C)C[C@@H]2OCc3cnnn3CCCC(=O)N([C@H](C)CO)C[C@@H]2C)cc1,inactive
4,CC(=O)c1c(O)c(C)c(O)c(Cc2c(O)c3c(c(C(=O)/C=C/c4ccccc4)c2O)OC(C)(C)C=C3)c1O,inactive
5,C[C@H]1CCC/C=C/C2C[C@H](O)C[C@H]2[C@H](O)/C=C\C(=O)O1 (stereo not given in full),inactive
